The text below walks through data of the OligoGym collection.
Note: reference of the scale not given here.

In the first assay the target is HBB. Nature of the assay: pooled miR-30 sensor sort-seq; sequence = guide strand. To be noted: shRNA.
The sequence TCTGATAGGCAGCCTGCACTGG gave a sensor-assay potency score (higher = more potent) of -0.723.

TTTAGTAGTTGGACTTAGGGAA showed a sensor-assay potency score (higher = more potent) of 0.165.

In turn, TCACTCAGTGTGGCAAAGGTGC yielded a sensor-assay potency score (higher = more potent) of -1.09.

TTCTTTGCCAAAGTGATGGGCC: the sensor-assay potency score (higher = more potent) was -0.0247.

On to AACAGCATCAGGAGTGGACAGA, for which the sensor-assay potency score (higher = more potent) is -1.35.

Consider TTTGCCAAAGTGATGGGCCAGC, for which the sensor-assay potency score (higher = more potent) was -0.758.

Take ATTCTTTGCCAAAGTGATGGGC: the sensor-assay potency score (higher = more potent) is -0.706.

In a further assay the target is HBD. The assay is described as above. To be noted: shRNA.
AATTCCTTGCCAAAGTTGCGGG displayed a sensor-assay potency score (higher = more potent) of -0.612.

ATTCCTTGCCAAAGTTGCGGGC: the sensor-assay potency score (higher = more potent) was -0.495.

As to ACTAAAGGCACCTAGCACCTTC, the sensor-assay potency score (higher = more potent) is -0.765.

In the case of TAGACCACCAGTAATCTGCCCA, the sensor-assay potency score (higher = more potent) is -0.29.

On to TTCACTTTGCCCCACAGGGCAT, for which the sensor-assay potency score (higher = more potent) was -0.844.

The sequence AACAGCATCAGGAGAGGACAGA came in with a sensor-assay potency score (higher = more potent) of -1.5.

For ACACACACCAGCACATTGCCCA, the sensor-assay potency score (higher = more potent) was -0.428.

On to AGCCACACCAGCCACCACCTTC, for which the sensor-assay potency score (higher = more potent) was -1.62.

With TCAGCTGAGAAAAAGTGCCCTT, the sensor-assay potency score (higher = more potent) was -0.0837.

With ACCACCAACTGCATCCACGTTC, the sensor-assay potency score (higher = more potent) is -1.79.

The target in the next assay is HBM. The description is as above. To be noted: shRNA.
In turn, TTGTCCACGTGCTGCACCGCCG displayed a sensor-assay potency score (higher = more potent) of -1.46.

In turn, AACACTGGATTAGCAGCGGAAA displayed a sensor-assay potency score (higher = more potent) of -1.52.

Sequence TTGGTGCTGGGGTACACCGTGA registered a sensor-assay potency score (higher = more potent) of -1.01.

TGAACTCGTCCTGCAGGTGGGA displayed a sensor-assay potency score (higher = more potent) of -0.648.

The sequence TGCGGGAAGTAGACCTTGGTGC gave a sensor-assay potency score (higher = more potent) of -0.583.

The sequence TGCACGGTGAACTCGTCCTGCA registered a sensor-assay potency score (higher = more potent) of -1.03.

Regarding TTTGCACGGTGAACTCGTCCTG, the sensor-assay potency score (higher = more potent) turned out to be 0.188.

For the sequence ATTAGCAGCGGAAAGTTGGCTG, the sensor-assay potency score (higher = more potent) stood at 0.235.

For TTGCACGGTGAACTCGTCCTGC, the sensor-assay potency score (higher = more potent) is 0.462.

The sequence TCAGGTCCCAGACCTGCGCGAT returned a sensor-assay potency score (higher = more potent) of -1.04.

For the sequence TGCATTTGCACGGTGAACTCGT, the sensor-assay potency score (higher = more potent) is 0.113.

Regarding TCCACGTGCTGCACCGCCGCGC, the sensor-assay potency score (higher = more potent) was -1.37.

The target in another assay is HBQ1. Described as above. The note with it: shRNA.
For the sequence TGTCGTGTAGACGCCGACGTTG, the sensor-assay potency score (higher = more potent) was -0.887.

Sequence TGGGAGAAGTAGGTCTTCGTGG came in with a sensor-assay potency score (higher = more potent) of -0.972.

On to TGGGCTCTGACTTGTGAGGAGC, for which the sensor-assay potency score (higher = more potent) was -1.65.

Take ATAACGTGGCTCAGGAACTTGT: the sensor-assay potency score (higher = more potent) was -1.13.

With TTACCAGCAGGCAGTGGCCCAG, the sensor-assay potency score (higher = more potent) is -1.7.

As to AGAAGTAGGTCTTCGTGGCGGG, the sensor-assay potency score (higher = more potent) is -0.804.

Regarding TAGGTCGTCCAGGCGCTCCACG, the sensor-assay potency score (higher = more potent) was -1.23.

For AAGTAGGTCTTCGTGGCGGGGA, the sensor-assay potency score (higher = more potent) was -0.359.

As to TTCCAGGGCCTCTGTCGTGTAG, the sensor-assay potency score (higher = more potent) is -1.54.

With TTGCTGCCCAGCTTCTTCCACA, the sensor-assay potency score (higher = more potent) is -1.27.
